# MITF inh: inhibitors of human MITF | O75030 | AlphaScreen MITF homodimerization, bead proximity signal | inhibition, % at 2.6 µM | 650,000 compounds, 0.91% hits | AID 1259374; in the data active means inhibition above about 50%;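 further: 0% = vehicle wells with protein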
# TEAD-YAP block: TEAD-YAP interaction inhibition; HEK-TIYL cells, TEAD-Gal4/YAP UAS-luciferase luminescence; inhibition, % at 9.12 µM; 640,000 compounds, 1.4% hits; AID 1259422; in the data active means inhibition above about 32%;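 further: 0% = median of test compound wells and 100% = reference inhibitor wells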
# GPR151 ag: activators of human GPR151 | PathHunter beta-arrestin GPR151 cells, luminescence | activation, % at 11.2 µM | 650,000 compounds, 1% hits | AID 1508602; in the data active means activation above about 4.9%;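 further: 0% = median of compound wells and 100% = cells with positive control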
# FBW7 act: activators of human E3 ligase FBW7 | Q969H0 | AlphaScreen FBW7–phospho-cyclin E peptide binding, activator screen | normalized activity (activation), % at 26.1 µM | 650,000 compounds, 0.13% hits; in the data active means normalized activity above about 1.9%;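 further: purified mutant Fbw7 with reduced substrate affinity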
# Target sequence (Q969H0 whole entry, looked up): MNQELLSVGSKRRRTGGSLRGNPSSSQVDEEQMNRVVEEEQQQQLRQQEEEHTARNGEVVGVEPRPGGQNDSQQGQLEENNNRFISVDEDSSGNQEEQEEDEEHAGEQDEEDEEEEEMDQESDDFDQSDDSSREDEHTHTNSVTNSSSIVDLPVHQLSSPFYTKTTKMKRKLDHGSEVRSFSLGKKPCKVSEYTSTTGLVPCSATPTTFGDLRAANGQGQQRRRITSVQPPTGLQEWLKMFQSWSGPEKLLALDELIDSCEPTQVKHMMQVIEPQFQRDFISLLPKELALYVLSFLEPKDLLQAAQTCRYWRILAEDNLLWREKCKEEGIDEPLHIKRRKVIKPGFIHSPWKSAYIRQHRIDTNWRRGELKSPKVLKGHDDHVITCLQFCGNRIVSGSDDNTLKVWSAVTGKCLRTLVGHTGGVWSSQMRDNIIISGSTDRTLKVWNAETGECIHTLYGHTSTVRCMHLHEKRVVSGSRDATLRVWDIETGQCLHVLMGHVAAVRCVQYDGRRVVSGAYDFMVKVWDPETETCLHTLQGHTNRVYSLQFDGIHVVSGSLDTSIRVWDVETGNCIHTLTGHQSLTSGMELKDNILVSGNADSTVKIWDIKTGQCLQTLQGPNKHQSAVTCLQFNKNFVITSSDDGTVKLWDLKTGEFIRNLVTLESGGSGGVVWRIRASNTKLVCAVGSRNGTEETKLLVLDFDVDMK
# * marks the source's active call; other numbers are inactive results. Hits are enriched below; roughly 3.5% of the tested compounds scored in any of these assays.
SMILES,MITF inh,TEAD-YAP block,GPR151 ag,FBW7 act
Cc1c(NC(=O)C(C)(C)C)cccc1C(=O)NN1C(=O)c2ccccc2C1=O,2,3,-1,1
CCOC(=O)C1C(=O)CC(C)(O)C(C(=O)OCC)C1c1ccc(CC)cc1 (stereo not given),6,5,1,0
CC(=O)Nc1ccc(NC(=O)c2cc(NCCCN3CCCC3=O)nc3ccccc23)cc1,7,11,-2,0
CC1=NN2C(=N)/C(=C\c3ccc(SCc4ccco4)o3)C(=O)N=C2S1,12,12,0,0
CCN1CCN(C(=O)Cn2ncc3c(C)n(Cc4cccc(Cl)c4)c(C)c3c2=O)CC1,-1,1,0,0
COc1ccc(C(=O)NNC(=S)NCc2ccco2)cc1OC,14,7,0,0
Cc1ccccc1Cn1cc(C=C2C(=O)N(C)C(=O)N(C)C2=O)c2ccccc21,17,0,-1,0
CC(C)CCNC(=O)CN1C(=O)CCSc2ccccc21,5,1,-1,0
CCCC(C)C(=O)N1CCN(c2ccc(F)cc2)CC1 (stereo not given),6,3,1,0
C=CCn1c(SCC(=O)Nc2nccs2)nnc1-c1ccccc1O,-6,61*,0,0
CC(=O)c1ccc(OCCCCN2CCCC2)cc1,19,-6,2,0
Oc1ccc(C=Nc2ccccc2)c(O)c1O,85*,0,5,0
COc1ccc(Cc2nnc(C3CCN(C(=O)Cn4cnc5ccccc54)CC3)s2)cc1,-3,54*,2,0
COc1ccc(N(C(C)C(=O)Nc2ccccc2F)S(C)(=O)=O)cc1 (stereo not given),-4,6,0,0
Cc1ccc(C2c3c(oc4ccc(Cl)cc4c3=O)C(=O)N2CCN(C)C)cc1 (stereo not given),5,-6,-1,0
O=C(NCCOc1ccccc1)c1cccc(Nc2ccc(N3CCOCC3)cc2)n1,1,47*,4,0
COCCn1c(=NC(=O)Cc2ccccc2)sc2cc(OC)ccc21,-13,2,0,0
CCOc1ccccc1N1CC(O)=C(c2nc3ccccc3[nH]2)C1=N,8,54*,0,0
Nc1cc[n+](CC(=O)c2ccc3c(c2)OCCO3)cc1,0,49*,0,0
O=C(Cc1ccc(F)cc1)Nc1cc(Nc2ccccc2CO)c(C(F)(F)F)cn1,3,62*,-2,0
Cc1ccn2cc(-c3ccc4ccccc4c3)nc2c1,-5,63*,-6,0
COc1ccc(-n2ncc3c(N4CCCC4)ncnc32)cc1,2,25,2,0
c1cc(Cn2cccn2)cc(Nc2nccc(-c3cncc(N4CCOCC4)c3)n2)c1,21,79*,-2,0
Cc1cc2nccc(NC(=O)CSc3ccccc3)n2n1,-12,4,3,2.1*
COc1ccc(C(NC(=O)C(C)C)c2ccc3cccnc3c2O)cc1OC (stereo not given),62*,90*,1,-2
SMILES,MITF inh,TEAD-YAP block,GPR151 ag,FBW7 act
CN(C)c1ccc(/C=C(\C#N)c2nc3ccccc3s2)o1,-4,53*,0,0
Cc1cc(=O)[nH]c(N/N=C/c2cc3c4c(c2O)CCCN4CCC3)n1,9,86*,0,0
COc1ccc2c(c1)CC(c1nc3cc(-c4ccnc5[nH]ccc45)c(F)cc3[nH]1)CO2 (stereo not given),-7,50*,1,0
c1ccc(-n2cnc3c(Nc4ccc(N5CCOCC5)cc4)nc(Nc4ncccn4)nc32)cc1,2,16,0,0
NC(=O)CSc1nc2ncnc(N)c2[nH]1,18,-4,1,0
Nc1ccc(Oc2ccc3ccccc3c2Cl)c(Cl)c1,10,-9,2,1
CC(=O)OC1c2ccccc2NC(c2ccccc2)C1(C)C (stereo not given),-6,-6,1,0
NC(=O)c1ccc(-c2nc(NCCN3CCOCC3)c3ncn(-c4ccccc4)c3n2)cc1,7,61*,4,0
O=C(Nc1nnc(N2CCCC2)s1)Nc1ccccc1F,-3,-74,0,0
COc1cccc(-c2cnn3ccc(Nc4ccccc4)nc23)c1,-17,-2,-1,0
Cc1ccc(P(=O)(CCCO)c2ccc(C)cc2)cc1,2,3,0,0
CN1CCN(C(=S)C(=O)NCc2ccc3c(c2)OCO3)CC1,-6,5,2,0
COc1ccc(NC(=O)c2cc3cccc(OC)c3oc2=O)cc1,15,-18,0,0
CCOc1ccc(Nc2nc(N)c(C(=O)c3cccc(OC)c3)s2)cc1,3,61*,-1,0
CCOc1ccc2ncc(C#N)c(Nc3cc(OC)cc(OC)c3)c2c1,-10,45*,0,0
Cc1ccc(S(=O)(=O)Nc2ccccc2C(=O)Nc2nc(-c3ccc(Br)cc3)cs2)cc1,-8,38*,2,0
CS(=O)(=O)Nc1cccc(-c2cnc3ccc(NCCCO)nn23)c1,-5,58*,1,0
COc1ccc(S(=O)(=O)NCCNc2nc(C)cc(N(C)C)n2)c(OC)c1,9,32*,-2,0
COc1ccc(Br)cc1CN1CCN(C(=O)c2ccccc2)CC1,43,8,0,0
CCOC(=O)c1csc2c1CCC/C2=N/O,-6,51*,0,0
Fc1ccccc1C=Nc1cccc2ncccc12,11,2,0,0
CCOC(=O)C1=NN(C(=O)Cc2ccccc2)C(O)(C(C)(C)C)C1 (stereo not given),-6,13,0,0
COc1ccc(C(=O)N/C(=C\c2cccc([N+](=O)[O-])c2)C(=O)Nc2cc(Cl)ccc2OC)cc1Br,16,0,2,0
COc1cccc2c1OC(c1ccc(F)c(F)c1)N1N=C(c3ccc(C)o3)CC21 (stereo not given),11,33*,0,0
COc1ccc2nc(NC(=O)c3cccs3)sc2c1,-4,44*,-8,0
CC(C)(C)Nc1ncnc2c1cnn2-c1ccc(Cl)cc1,4,51*,3,0
COc1cc(C(=O)Nc2sc3c(c2C#N)CCC3)cc(OC)c1OC,4,41*,0,0
COC(=O)c1cn(NC(=O)c2cc([N+](=O)[O-])ccc2F)c(=O)c2ccccc12,-8,87*,0,0
O=C(NC1CC1)c1ccc(-c2nc(NCCO)c3ncn(-c4ccccc4)c3n2)cc1,10,68*,0,0
S=C(Cc1ccc2c(c1)CCCC2)N1CCOCC1,6,-10,1,0
